# PubChem BioAssay
# Active and inactive are the calls of the source.
# Columns and labels:
# [1] = small molecules captured by biotinylated probe aFSTL3 – biochemical, small-molecule microarray, fluorescence 635/667, stem cell growth factor project, primary screen (AID 1064); details: higher = more signal;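 also: measures binding of the biotinylated anti-FSTL3 antibody to printed compounds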
# [2] = binders from COS7 lysate, DM2A8 probe, primary screen, torsin A project, cell lysate, small-molecule microarray, fluorescence 635/667 (AID 1065); details: higher = more signal, COS7 lysate expressing mutant human TOR1A
# [3] = small molecules captured by biotinylated probe aFGF2 – biochemical, small-molecule microarray, fluorescence 635/667, stem cell growth factor project, primary screen (AID 1067); details: higher = more signal;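 also: measures binding of biotinylated aFGF2 protein to printed compounds on slides; z-score merges feature fluorescence and signal-to-noise across triplicate slides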
# [4] = small molecules captured by biotinylated probe aFGF10 – biochemical, small-molecule microarray, fluorescence 635/667, stem cell growth factor project, primary screen (AID 1071); details: higher = more signal;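 also: score merges 667 nm spot intensity and signal to noise from triplicate slides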
# [5] = molecular target: Neurogenic locus notch homolog protein 2 (Homo sapiens) (UniProt Q04721); test: small molecules binding Notch2 protein – biochemical, small-molecule microarray, 635 nm fluorescence, stem cell growth factors, primary screen (AID 1073); details: higher = more signal
# [6] = molecular target: Pro-neuregulin-1, membrane-bound isoform (Homo sapiens) (UniProt Q02297); test: small molecules binding neuregulin-1 protein – biochemical, small-molecule microarray, fluorescence 635/667, psychiatric disease protein project, primary screen (AID 1075); details: NRG1 binding, 635 nm fluorescence, higher = more signal;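 also: score combines 667 nm spot fluorescence with signal to noise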
# Pro-neuregulin-1, membrane-bound isoform (Homo sapiens), sequence (Q02297 whole entry, looked up, the tested form may be a part, canonical isoform): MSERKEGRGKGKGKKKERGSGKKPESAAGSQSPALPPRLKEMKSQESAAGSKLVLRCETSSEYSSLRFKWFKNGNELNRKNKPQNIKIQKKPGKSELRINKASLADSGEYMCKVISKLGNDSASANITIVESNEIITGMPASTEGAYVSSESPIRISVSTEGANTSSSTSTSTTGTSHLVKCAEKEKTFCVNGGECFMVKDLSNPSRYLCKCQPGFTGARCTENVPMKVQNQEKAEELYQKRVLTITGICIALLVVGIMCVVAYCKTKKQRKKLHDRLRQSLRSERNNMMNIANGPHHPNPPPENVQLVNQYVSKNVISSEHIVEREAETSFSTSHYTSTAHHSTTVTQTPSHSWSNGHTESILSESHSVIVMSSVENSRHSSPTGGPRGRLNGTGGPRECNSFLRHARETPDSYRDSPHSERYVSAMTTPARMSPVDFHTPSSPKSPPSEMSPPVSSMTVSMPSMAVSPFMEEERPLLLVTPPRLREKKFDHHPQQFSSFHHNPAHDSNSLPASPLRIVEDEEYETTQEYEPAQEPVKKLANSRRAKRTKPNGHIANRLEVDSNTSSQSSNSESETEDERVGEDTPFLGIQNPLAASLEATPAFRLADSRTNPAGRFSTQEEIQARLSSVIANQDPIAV
# [7] = test system: Neuregulin-1 EGF-like domain; test: small molecules binding NRG1 EGF domain – biochemical, small-molecule microarray, 635 nm fluorescence, primary screen (AID 1081); details: higher = more signal;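 also: binding of the protein to compounds printed on small-molecule microarray slides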
# [8] = FRG1 expression reporter modulators in myotubes – cell-based, C2C12 myotubes, firefly/Renilla luciferase, luminescence, FRG1 inhibition for FSHD, primary screen (AID 1084); details: FRG1 promoter luciferase, higher = more signal, called active from +8 up or from −8 down
# [9] = small molecules captured by biotinylated probe aFST – biochemical, small-molecule microarray, fluorescence 635/667, stem cell growth factor project, primary screen (AID 1086); details: higher = more signal;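 also: score merges 667 nm fluorescence with signal-to-noise of each printed compound spot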
# [10] = binders of probe aHhip on microarray, primary screen, stem cell growth factor project, biochemical, small-molecule microarray, fluorescence 635/667 (AID 1087); details: higher = more signal;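 also: score merges spot fluorescence at 667nm with spot signal to noise ratio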
# [11] = test system: PRMT1 (protein arginine N-methyltransferase 1); test: small molecules binding arginine methyltransferase PRMT1 – biochemical, small-molecule microarray, 635 nm fluorescence, primary screen (AID 1088); details: higher = more signal;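 also: binding of Prmt1 protein to compounds spotted on small-molecule microarray slides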
# [12] = growth effects on S. cerevisiae YJM789 – YJM789 clinical isolate, OD600, 24 h, basal, primary screen (AID 1089); details: higher = more signal, called active from +8 up or from −8 down;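 also: growth of clinical yeast isolate S. cerevisiae YJM 789 seeded 1000 cells per well; test concentration not given here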
# [13] = S. pombe growth modifiers, basal conditions – strain 972, OD600, 24 h, no modulator, primary screen (AID 1090);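 also: basal condition with compound alone and no growth modifier present; test concentration not given here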; details: S. pombe 972 growth, higher = more signal, called active from +8 up or from −8 down
# [14] = budding yeast growth modifiers under rapamycin – strain BY4716, OD600, 96 h, primary screen (AID 1091); also: test concentration not given here; details: S. cerevisiae BY4716 + rapamycin, higher = more signal, called active from +8 up or from −8 down
# [15] = molecular target: Torsin-1A-interacting protein 2 (Homo sapiens) (UniProt Q8NFQ8); test: small molecules binding lysate-expressed LULL1 – cell lysate, human LULL1 lysate, 635/667 nm fluorescence, primary screen (AID 1092); details: small-molecule microarray, hLULL1 lysate binding, 635 nm fluorescence; higher = more signal;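 also: probe is lysate of COS7 cells overexpressing human LULL1; score merges per-feature 667 nm fluorescence with signal-to-noise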
# Torsin-1A-interacting protein 2 (Homo sapiens), sequence (Q8NFQ8 whole entry, looked up): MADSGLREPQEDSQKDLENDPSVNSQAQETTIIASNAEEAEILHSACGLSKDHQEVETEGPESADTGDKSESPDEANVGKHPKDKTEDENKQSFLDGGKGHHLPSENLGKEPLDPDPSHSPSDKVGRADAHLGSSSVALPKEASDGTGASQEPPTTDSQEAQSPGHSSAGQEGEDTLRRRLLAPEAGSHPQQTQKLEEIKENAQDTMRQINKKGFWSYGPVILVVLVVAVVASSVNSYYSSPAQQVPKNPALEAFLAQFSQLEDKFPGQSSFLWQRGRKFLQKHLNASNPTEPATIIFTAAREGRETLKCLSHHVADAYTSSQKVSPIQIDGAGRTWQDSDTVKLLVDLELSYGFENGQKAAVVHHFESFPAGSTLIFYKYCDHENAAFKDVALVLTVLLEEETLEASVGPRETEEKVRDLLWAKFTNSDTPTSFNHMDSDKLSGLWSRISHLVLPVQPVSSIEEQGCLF
# [16] = optical density change of DRC41 E. coli – strain DRC41, OD650, 24 h, E. coli filamentation project, primary screen (AID 1093);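 also: MC1000 strain lacking acrAB efflux and sulA so SOS filamentation is blocked; test concentration not given here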; details: E. coli DRC41 growth, higher = more signal, called active from +8 up or from −8 down
# [17] = probe aLefty2 binding to arrayed compounds – biochemical, biotinylated probe, 635/667 nm fluorescence, primary screen (AID 1094); details: small-molecule microarray, higher = more signal;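 also: score merges spot fluorescence near 667 nm with spot signal-to-noise ratio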
# [18] = test system: Noggin (protein binding on small-molecule microarray); test: small molecules binding Noggin protein – biochemical, 635/667 nm fluorescence, primary screen (AID 1095); details: 635 nm fluorescence, higher = more signal;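 also: score merges 667 nm feature fluorescence with signal to noise over triplicate slides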
# [19] = molecular target: Neurogenic locus notch homolog protein 3 (Homo sapiens) (UniProt Q9UM47); test: small molecules binding NOTCH3 protein – biochemical, 635/667 nm fluorescence, primary screen (AID 1096); details: small-molecule microarray, 635 nm fluorescence, higher = more signal
# Neurogenic locus notch homolog protein 3 (Homo sapiens), sequence (Q9UM47 whole entry, looked up): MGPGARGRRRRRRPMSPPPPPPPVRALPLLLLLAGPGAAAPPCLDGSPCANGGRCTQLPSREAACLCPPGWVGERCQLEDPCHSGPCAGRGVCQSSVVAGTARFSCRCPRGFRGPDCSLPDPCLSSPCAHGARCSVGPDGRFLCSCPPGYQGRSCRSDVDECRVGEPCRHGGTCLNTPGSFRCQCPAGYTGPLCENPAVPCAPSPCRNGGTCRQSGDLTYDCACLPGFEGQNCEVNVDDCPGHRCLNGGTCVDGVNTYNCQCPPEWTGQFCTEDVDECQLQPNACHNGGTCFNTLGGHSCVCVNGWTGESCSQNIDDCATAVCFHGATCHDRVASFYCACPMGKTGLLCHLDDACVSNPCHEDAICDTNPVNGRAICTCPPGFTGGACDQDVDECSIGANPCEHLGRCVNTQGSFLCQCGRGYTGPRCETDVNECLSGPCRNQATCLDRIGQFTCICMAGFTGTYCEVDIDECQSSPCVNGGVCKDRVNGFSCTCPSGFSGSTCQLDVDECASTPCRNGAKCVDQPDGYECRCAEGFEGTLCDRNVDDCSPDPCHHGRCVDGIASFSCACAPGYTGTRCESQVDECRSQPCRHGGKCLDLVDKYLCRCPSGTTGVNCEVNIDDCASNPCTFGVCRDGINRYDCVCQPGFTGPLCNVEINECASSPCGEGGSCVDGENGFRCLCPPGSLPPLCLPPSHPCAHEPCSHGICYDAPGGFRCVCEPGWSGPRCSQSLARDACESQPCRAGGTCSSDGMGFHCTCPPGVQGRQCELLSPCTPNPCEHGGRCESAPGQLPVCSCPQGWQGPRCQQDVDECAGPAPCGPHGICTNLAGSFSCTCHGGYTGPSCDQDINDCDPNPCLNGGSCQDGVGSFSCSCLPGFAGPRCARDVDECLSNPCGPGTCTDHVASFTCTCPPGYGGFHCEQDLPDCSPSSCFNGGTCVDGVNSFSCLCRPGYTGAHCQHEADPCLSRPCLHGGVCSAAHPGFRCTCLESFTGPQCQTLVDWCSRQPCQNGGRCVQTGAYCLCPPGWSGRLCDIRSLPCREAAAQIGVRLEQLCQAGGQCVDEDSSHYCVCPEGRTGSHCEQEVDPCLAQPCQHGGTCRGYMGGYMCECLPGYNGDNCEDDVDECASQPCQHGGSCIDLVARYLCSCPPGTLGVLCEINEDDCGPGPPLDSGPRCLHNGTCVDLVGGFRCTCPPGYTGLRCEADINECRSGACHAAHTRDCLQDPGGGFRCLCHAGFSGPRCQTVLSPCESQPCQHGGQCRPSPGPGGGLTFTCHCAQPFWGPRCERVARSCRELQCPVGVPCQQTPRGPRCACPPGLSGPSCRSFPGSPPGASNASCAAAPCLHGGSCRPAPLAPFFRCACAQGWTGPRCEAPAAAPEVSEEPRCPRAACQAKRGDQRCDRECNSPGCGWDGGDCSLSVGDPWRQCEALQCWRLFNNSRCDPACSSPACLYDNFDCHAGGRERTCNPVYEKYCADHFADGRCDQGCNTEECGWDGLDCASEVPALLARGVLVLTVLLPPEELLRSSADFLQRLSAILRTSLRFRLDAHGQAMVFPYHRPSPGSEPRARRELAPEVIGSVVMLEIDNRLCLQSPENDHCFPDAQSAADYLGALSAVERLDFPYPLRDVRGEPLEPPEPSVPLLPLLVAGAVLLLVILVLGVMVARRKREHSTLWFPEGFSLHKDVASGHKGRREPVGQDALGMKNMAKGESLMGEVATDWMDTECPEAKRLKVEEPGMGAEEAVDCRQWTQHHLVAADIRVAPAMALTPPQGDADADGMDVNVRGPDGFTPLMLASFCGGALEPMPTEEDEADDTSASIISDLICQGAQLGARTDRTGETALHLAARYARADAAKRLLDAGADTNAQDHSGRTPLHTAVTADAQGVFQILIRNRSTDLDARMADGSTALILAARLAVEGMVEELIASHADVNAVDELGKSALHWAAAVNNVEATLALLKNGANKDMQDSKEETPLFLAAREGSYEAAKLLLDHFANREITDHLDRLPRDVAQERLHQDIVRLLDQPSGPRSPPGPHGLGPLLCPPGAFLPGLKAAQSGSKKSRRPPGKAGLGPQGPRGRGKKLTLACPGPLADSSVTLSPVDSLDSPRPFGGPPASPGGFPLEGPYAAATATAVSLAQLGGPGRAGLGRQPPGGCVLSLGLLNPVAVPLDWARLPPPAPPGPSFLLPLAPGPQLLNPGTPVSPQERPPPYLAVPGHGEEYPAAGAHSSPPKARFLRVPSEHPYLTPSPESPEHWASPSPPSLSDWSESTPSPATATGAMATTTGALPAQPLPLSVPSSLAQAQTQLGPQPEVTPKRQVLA
# [20] = probe aEGFR binding to arrayed compounds – biochemical, biotinylated probe, 635/667 nm fluorescence, primary screen (AID 1097); details: small-molecule microarray, higher = more signal;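 also: probe is a biotinylated anti-EGFR antibody binding compounds printed on slides; score combines fluorescence near 667 nm and signal to noise of each spot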
Structure (SMILES),composite z-score [1],composite z-score [2],composite z-score [3],composite z-score [4],composite z-score [5],composite z-score [6],composite z-score [7],z-score [8],composite z-score [9],composite z-score [10],composite z-score [11],z-score [12],z-score [13],z-score [14],composite z-score [15],z-score [16],composite z-score [17],composite z-score [18],composite z-score [19],composite z-score [20]
COC(=O)C1(Cc2ccccc2)C=C2C(=C(c3ccccc3)C(=O)C2C)CN1 (stereo not given),2.22,0.0069,0.731,1.21,1.19,1.45,1.01,0.943 (inactive),1.87,2.63,-1.24,-0.175 (inactive),-0.183 (inactive),0.269 (inactive),1.29,-0.749 (inactive),1.32,-1.58,0.885,1.29
COc1c(C)cc(-c2cc3c(c(Cc4ccccc4)n2)[Si](C(C)C)(C(C)C)OC3)cc1C,-0.148,0.0413,-0.0448,-0.108,0.64,-0.0762,-0.588,0.184 (inactive),0.335,-0.0994,-0.13,0.784 (inactive),0.567 (inactive),1.04 (inactive),0.323,-0.733 (inactive),-0.157,0.529,0.598,-0.0509
Cc1ccc(S[C@]2(C(=O)NCC(F)(F)F)CC(=O)N(Cc3ccccc3)[C@@H]2c2ccc(CO)cc2)cc1,0.2,0.179,-0.158,-0.453,-0.851,0.248,0.463,-2.41 (inactive),-0.543,-0.266,0.293,0.249 (inactive),-1.2 (inactive),-0.711 (inactive),2.06,-1.68 (inactive),-0.137,-0.92,-0.681,-0.178
COc1ccc([Si](C)(C)[C@H]2[C@H](CCn3cc([C@H](O)c4ccccc4)nn3)O[C@@]3(C(=O)N(Cc4cccc(N5C(=O)c6cccc7cccc5c67)c4)c4ccccc43)[C@@H]2C)cc1,0.582,-0.17,-0.158,-1.11,-1.65,0.84,0.251,-0.704 (inactive),-0.295,-0.0994,0.492,-0.844 (inactive),0.723 (inactive),0.635 (inactive),1.28,-0.666 (inactive),-0.134,-1.17,-0.871,-0.21
COc1ccc(NN2C(C(O)c3ccco3)C=CC3C(=O)N(C4CCCCC4)C(=O)C32)cc1 (stereo not given),-0.0934,1.14,-0.051,1.12,1.36,0.95,1.15,0.592 (inactive),1.51,0.0216,1.56,0.0039 (inactive),-0.134 (inactive),0.705 (inactive),3.06,-0.465 (inactive),0.0405,0.89,1.03,0.191
COCCOC(=O)N1C(=O)[C@@]2(c3cc(C#CC4(O)CCCCCC4)ccc31)[C@H](c1ccccc1OCCO)N1[C@H](c3ccccc3)[C@H](c3ccccc3)OC(=O)[C@H]1[C@@H]2C(N)=O,-0.452,0.447,0.0038,0.498,1.35,0.102,1.16,-1.17 (inactive),0.489,-0.0672,1.54,1.74 (inactive),0.699 (inactive),5.17 (inactive),2.24,-0.175 (inactive),-0.102,1.06,1.05,0.0254
C[C@H]1ON(c2ccc(C(=O)OC(C)(C)C)cc2)[C@@H](c2ccc(O)cc2)[C@@H]1C(=O)N1C(=O)OC[C@@H]1c1ccccc1,-0.565,-0.156,-0.117,0.686,1.42,0.464,1.15,-0.308 (inactive),0.184,-0.0022,1.51,0.657 (inactive),-1.95 (inactive),31.6 (active),1.69,-0.661 (inactive),-0.33,0.819,1.05,-0.0315
O=C1O[C@@H](c2ccccc2)[C@@H](c2ccccc2)N2[C@@H](c3ccc(O)cc3)[C@]3(C(=O)Nc4ccccc43)[C@@H](C(=O)Nc3nc4ccccc4s3)[C@H]12,0.0072,0.155,-0.0206,0.43,-0.434,1.28,1.15,-2.37 (inactive),0.642,0.0373,1.51,0.813 (inactive),0.849 (inactive),1.4 (inactive),2.77,-0.0768 (inactive),-0.15,0.797,0.881,-0.132
C=C(C(=O)CC[C@H](OC(C)=O)c1cccc(OCCO)c1)C(C)C,0.125,-0.152,-0.189,-0.582,-0.739,0.007,-0.526,0.422 (inactive),-0.675,-0.0994,0.385,0.574 (inactive),-0.299 (inactive),-0.0905 (inactive),0.355,1.04 (inactive),-0.121,-0.621,-0.594,-0.113
CN(C)CCCNC(=O)[C@@]1(c2ccc([N+](=O)[O-])cc2)CC(=O)N(CC23CC4CC(CC(C4)C2)C3)[C@@H]1c1ccc(CO)cc1,1.47,1.15,0.301,0.143,0.904,1.38,1.35,-2.36 (inactive),1.92,0.635,1.53,-22.2 (active),-20.2 (active),-4.03 (inactive),3.39,-0.279 (inactive),0.969,1.32,1.05,0.0529
Cc1ccc(S[C@]2(C(=O)O)CC(=O)N(Cc3ccccc3Cl)[C@@H]2c2ccc(CO)cc2)cc1,0.96,-0.614,-0.113,0.449,-0.72,0.103,-0.408,-0.917 (inactive),-0.172,-0.0994,-0.164,-0.0285 (inactive),-1.31 (inactive),0.644 (inactive),2.95,-0.0647 (inactive),0.0069,-1.46,-0.944,-0.119
C=C(CCCC)C(=O)CC[C@@H](OC(=O)c1cccnc1)c1ccccc1OCCO,0.0165,0.77,-0.0878,0.0032,-0.872,-0.413,-0.0199,-0.449 (inactive),-0.604,-0.0994,1.31,-0.765 (inactive),-1.37 (inactive),-0.24 (inactive),0.178,0.22 (inactive),0.0166,0.836,0.144,-0.0565
COCCCNC(=O)[C@@]1(Sc2ccc(C)cc2)CC(=O)N(C2Cc3ccccc3C2)[C@@H]1c1ccc(CO)cc1I,0.926,-0.247,-0.156,-0.379,-1.02,1.12,-0.447,-0.703 (inactive),-0.926,-0.294,-0.649,-0.881 (inactive),-1.79 (inactive),1.43 (inactive),-0.165,-0.421 (inactive),-0.0441,-1.39,-1.16,-0.251
CN1C(=O)C2C=CC(C(O)C3CCCCC3)N(N3CCCCC3)C2C1=O (stereo not given),-0.0863,1.54,0.156,0.644,1.52,1.51,1.23,0.573 (inactive),1.01,0.398,1.56,0.823 (inactive),0.788 (inactive),0.884 (inactive),2.45,-0.593 (inactive),0.25,0.684,1.07,0.0939
O=C1C2C=CC(C(O)c3cc(C(F)(F)F)cc(C(F)(F)F)c3)N(Nc3ccc([N+](=O)[O-])cc3)C2C(=O)N1c1ccccc1 (stereo not given),-0.25,0.466,0.0678,0.94,1.67,1.86,1.17,0.0404 (inactive),0.598,-0.166,1.54,0.527 (inactive),1.15 (inactive),33.4 (active),3.47,-1.57 (inactive),-0.0229,0.411,1.02,0.0149
C[n+]1ccc(CCCO)cc1,1.03,1.06,-0.044,0.0582,-1.21,-0.161,1.45,1.12 (inactive),-0.311,0.837,0.618,0.654 (inactive),-0.96 (inactive),0.316 (inactive),0.427,-2.1 (inactive),0.181,0.436,-0.13,0.0455
COc1cc2c(cc1O)C(C)N(Cc1cc3c(cc1Br)OCO3)CC2 (stereo not given),0.731,-0.192,-0.0951,0.0663,0.511,0.53,1.5,0.0288 (inactive),-0.175,0.0749,-0.285,0.406 (inactive),-10.1 (active),-1.35 (inactive),0.169,-0.471 (inactive),0,-1.03,-0.53,-0.0594
CC(=O)NCCCC[C@@H]1NC(=O)[C@@H]2C[C@H](C(=O)O)[C@H](c3ccc(O)cc3)N2C1=O,0.736,-1.54,-0.174,-1.07,-1.09,0.78,1.42,0.785 (inactive),-0.765,-0.372,-0.728,0.611 (inactive),1.36 (inactive),0.442 (inactive),2.17,0.129 (inactive),0.0208,-1.42,-1.27,-0.322
C=CC[C@@]1(C(=O)O)N=C(c2ccc(OCCCO)cc2)O[C@@H]1c1ccccc1,0.522,3.13,0.206,0.553,0.63,2.08,1.34,0.19 (inactive),-0.55,0.212,1.11,0.639 (inactive),-2.39 (inactive),-0.203 (inactive),3.22,0.572 (inactive),-0.166,-0.0356,-0.645,-0.315
CCCCN1CC=CC23O[C@@H]4C=CCOC(=O)[C@@H]4[C@H]2C(=O)N(C(C)CO)[C@@H]3C1=O (stereo not given in full),0.762,-0.665,-0.187,-0.174,-1.03,1.7,0.745,1.66 (inactive),-0.0725,-0.189,-1.57,-0.543 (inactive),-1.22 (inactive),-0.557 (inactive),-0.449,-0.479 (inactive),-0.205,-0.929,-1.25,-0.216
